Targets with a hit are over-represented here; the source holds about 7,900 in all. About 0.6% of all pairs of compound and target were hits.
What was measured:
Experiment in all cases: log2 fold change, soluble protein after heating vs DMSO (PISA); higher = thermal stabilisation; K562 cells, 10 uM, 30 min; active = over 0.2 and 3.5 SD of the protein, either way, in both replicates (recomputed)
[1] = compound: COC1=CC=C(C=C1)CN2C=CC3=C2C=C(C=C3)C(=O)NO
Outline: (§1)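 K562 cells at 2×10^6 cells/mL were treated for 30 min with 10 μM compound, and aliquots were heated for 3 min over 48°C-58°C before pooling. Extraction used PBS with 0.5% NP-40 at 4°C, and soluble protein was the supernatant after 21,000xg for 90 min, measured by TMTpro 16plex LC-MS/MS with channel sums equalised. Thermal stability values, relative to control samples and from duplicates, are log2 fold changes.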

filanesib = compound: CON(C)C(=O)N1N=C(c2cc(F)ccc2F)S[C@@]1(CCCN)c1ccccc1 [filanesib]
Outline: as §1

zotarolimus = compound: CO[C@H]1C[C@@H]2CC[C@@H](C)[C@@](O)(O2)C(=O)C(=O)N2CCCC[C@H]2C(=O)O[C@H]([C@H](C)C[C@@H]2CC[C@H](n3cnnn3)[C@H](OC)C2)CC(=O)[C@H](C)/C=C(\C)[C@@H](O)[C@@H](OC)C(=O)[C@H](C)C[C@H](C)/C=C/C=C/C=C/1C [zotarolimus]
Outline: as §1

idasanutlin = compound: COc1cc(C(=O)O)ccc1NC(=O)[C@@H]1N[C@@H](CC(C)(C)C)[C@](C#N)(c2ccc(Cl)cc2F)[C@H]1c1cccc(Cl)c1F [idasanutlin]
Outline: as §1

alisertib = compound: COc1cc(Nc2ncc3c(n2)-c2ccc(Cl)cc2C(c2c(F)cccc2OC)=NC3)ccc1C(=O)O [alisertib]
Outline: as §1

[2] = compound: COc1cc2nc(-c3cc(F)ccc3O)nc(N[C@@H]3CNC[C@H]3C(C)(C)O)c2cc1OC
Outline: as §1

gefitinib = compound: COc1cc2ncnc(Nc3ccc(F)c(Cl)c3)c2cc1OCCCN1CCOCC1 [gefitinib]
Outline: as §1

[3] = compound: COc1cccc2cc(-c3nc([C@H]4CC[C@H](C(=O)O)CC4)n4ncnc(N)c34)[nH]c12
Outline: as §1

lapatinib = compound: CS(=O)(=O)CCNCc1ccc(-c2ccc3ncnc(Nc4ccc(OCc5cccc(F)c5)c(Cl)c4)c3c2)o1 [lapatinib]
Outline: as §1

pictilisib = compound: CS(=O)(=O)N1CCN(Cc2cc3nc(-c4cccc5[nH]ncc45)nc(N4CCOCC4)c3s2)CC1 [pictilisib]
Outline: as §1

[4] = compound: CS(=O)(=O)c1ccc(-c2cnc(N)c(C(=O)Nc3ccccc3)n2)cc1
Outline: as §1

crizotinib = compound: C[C@@H](Oc1cc(-c2cnn(C3CCNCC3)c2)cnc1N)c1c(Cl)ccc(F)c1Cl [crizotinib]
Outline: as §1

[5] = compound: C[C@@H]1COCCN1C2=NC(=NC(=C2)C3(CC3)S(=O)(=O)C)C4=C5C=CNC5=CC=C4
Outline: as §1

[6] = compound: C[C@H](C1=CC=C(C=C1)C(=O)NC2=C3C=CNC3=NC=C2)N
Outline: as §1

duvelisib = compound: C[C@H](Nc1ncnc2nc[nH]c12)c1cc2cccc(Cl)c2c(=O)n1-c1ccccc1 [duvelisib]
Outline: as §1

gandotinib = compound: Cc1cc(Nc2cc(CN3CCOCC3)c3nc(C)c(Cc4ccc(Cl)cc4F)n3n2)n[nH]1 [gandotinib]
Outline: as §1

tozasertib = compound: Cc1cc(Nc2cc(N3CCN(C)CC3)nc(Sc3ccc(NC(=O)C4CC4)cc3)n2)n[nH]1 [tozasertib]
Outline: as §1

[7] = compound: Cc1cc(SCc2sc(-c3ccc(C(F)(F)F)cc3)nc2C)ccc1OCC(=O)O
Outline: as §1

doramapimod = compound: Cc1ccc(-n2nc(C(C)(C)C)cc2NC(=O)Nc2ccc(OCCN3CCOCC3)c3ccccc23)cc1 [doramapimod]
Outline: as §1

ispinesib = compound: Cc1ccc(C(=O)N(CCCN)[C@@H](c2nc3cc(Cl)ccc3c(=O)n2Cc2ccccc2)C(C)C)cc1 [ispinesib]
Outline: as §1

Measured: log2 fold change

CHCHD4 isoform 2 (UniProt Q8N4Q1)
UniProt Q8N4Q1, sequence (Q8N4Q1 whole entry, looked up): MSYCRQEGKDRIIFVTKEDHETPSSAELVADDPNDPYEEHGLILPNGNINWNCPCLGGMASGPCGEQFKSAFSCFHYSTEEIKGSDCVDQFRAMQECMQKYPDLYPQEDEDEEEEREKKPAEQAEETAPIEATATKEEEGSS
inactive: [1] 0 | filanesib -0.059 | zotarolimus 0.032 | idasanutlin -0.043 | alisertib -0.099 | [2] -0.285 | gefitinib 0.011 | [3] 0.102 | lapatinib 0.341 | pictilisib -0.016 | [4] -0.041 | crizotinib 0.017 | [5] 0.156 | [6] -0.272 | duvelisib -0.217 | gandotinib -0.079 | tozasertib 0.182 | [7] 0.022 | doramapimod 0.069 | ispinesib -0.074

CCNT1 (UniProt O60563)
active: [2] -0.371
inactive: [1] -0.05 | filanesib 0.13 | zotarolimus 0.044 | idasanutlin 0.109 | alisertib -0.093 | gefitinib 0.021 | [3] -0.158 | lapatinib 0.098 | pictilisib -0.049 | [4] -0.124 | crizotinib -0.088 | [5] -0.098 | [6] 0.13 | duvelisib -0.076 | gandotinib -0.1 | tozasertib -0.075 | [7] 0.076 | doramapimod 0.181 | ispinesib -0.277

COA6 isoform 2 (UniProt Q5JTJ3)
UniProt Q5JTJ3, sequence (Q5JTJ3 whole entry, looked up): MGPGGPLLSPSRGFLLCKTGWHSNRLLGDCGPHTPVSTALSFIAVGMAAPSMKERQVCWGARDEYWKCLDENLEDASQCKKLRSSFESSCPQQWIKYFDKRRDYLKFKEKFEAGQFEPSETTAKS
inactive: [1] 0.02 | filanesib -0.029 | zotarolimus 0.019 | idasanutlin -0.052 | alisertib 0.002 | [2] -0.042 | gefitinib -0.003 | [3] 0.022 | lapatinib -0.017 | pictilisib -0.006 | [4] 0.026 | crizotinib -0.001 | [5] -0.07 | [6] -0.155 | duvelisib 0.068 | gandotinib 0.082 | tozasertib 0.109 | [7] 0.159 | doramapimod 0 | ispinesib 0.035

CCNB1 (UniProt P14635)
inactive: [1] -0.006 | filanesib -0.035 | zotarolimus -0.009 | idasanutlin 0.003 | alisertib -0.061 | [2] 0.015 | gefitinib -0.009 | [3] 0.017 | lapatinib -0.044 | pictilisib 0.002 | [4] -0.002 | crizotinib -0.021 | [5] -0.044 | [6] -0.024 | duvelisib 0.06 | gandotinib -0.004 | tozasertib -0.042 | [7] -0.025 | doramapimod -0.011 | ispinesib 0.043

COMMD2 (UniProt Q86X83)
UniProt Q86X83, sequence (Q86X83 whole entry, looked up): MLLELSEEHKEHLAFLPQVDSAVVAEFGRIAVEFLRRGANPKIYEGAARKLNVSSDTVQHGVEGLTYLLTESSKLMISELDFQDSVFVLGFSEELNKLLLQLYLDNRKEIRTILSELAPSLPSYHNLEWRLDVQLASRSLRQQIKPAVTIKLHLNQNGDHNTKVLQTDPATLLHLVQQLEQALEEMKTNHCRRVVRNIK
inactive: [1] -0.039 | filanesib 0.058 | zotarolimus 0.124 | idasanutlin -0.058 | alisertib -0.126 | [2] 0.076 | gefitinib 0.018 | [3] 0.001 | lapatinib 0.02 | pictilisib 0.007 | [4] -0.048 | crizotinib -0.13 | [5] 0.102 | [6] 0.037 | duvelisib 0.097 | gandotinib -0.029 | tozasertib 0.082 | [7] -0.018 | doramapimod -0.012 | ispinesib 0.014

CRKL (UniProt P46109)
UniProt P46109, sequence (P46109 whole entry, looked up): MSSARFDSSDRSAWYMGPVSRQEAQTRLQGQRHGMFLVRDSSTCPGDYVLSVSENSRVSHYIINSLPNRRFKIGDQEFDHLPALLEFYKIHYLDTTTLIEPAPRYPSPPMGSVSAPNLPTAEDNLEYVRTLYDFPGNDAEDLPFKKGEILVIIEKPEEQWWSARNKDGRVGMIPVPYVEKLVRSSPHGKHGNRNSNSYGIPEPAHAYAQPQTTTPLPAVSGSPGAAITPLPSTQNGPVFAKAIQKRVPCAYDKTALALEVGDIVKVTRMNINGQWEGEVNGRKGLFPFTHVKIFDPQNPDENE
active: crizotinib -1.34
inactive: [1] 0.006 | filanesib 0.002 | zotarolimus 0.007 | idasanutlin 0.022 | alisertib -0.036 | [2] 0.021 | gefitinib 0 | [3] 0.102 | lapatinib -0.012 | pictilisib 0.057 | [4] 0.037 | [5] 0.008 | [6] -0.045 | duvelisib 0.075 | gandotinib -0.027 | tozasertib -0.357 | [7] 0.012 | doramapimod -0.024 | ispinesib 0.046

CNDP2 (UniProt Q96KP4)
UniProt Q96KP4, sequence (Q96KP4 whole entry, looked up): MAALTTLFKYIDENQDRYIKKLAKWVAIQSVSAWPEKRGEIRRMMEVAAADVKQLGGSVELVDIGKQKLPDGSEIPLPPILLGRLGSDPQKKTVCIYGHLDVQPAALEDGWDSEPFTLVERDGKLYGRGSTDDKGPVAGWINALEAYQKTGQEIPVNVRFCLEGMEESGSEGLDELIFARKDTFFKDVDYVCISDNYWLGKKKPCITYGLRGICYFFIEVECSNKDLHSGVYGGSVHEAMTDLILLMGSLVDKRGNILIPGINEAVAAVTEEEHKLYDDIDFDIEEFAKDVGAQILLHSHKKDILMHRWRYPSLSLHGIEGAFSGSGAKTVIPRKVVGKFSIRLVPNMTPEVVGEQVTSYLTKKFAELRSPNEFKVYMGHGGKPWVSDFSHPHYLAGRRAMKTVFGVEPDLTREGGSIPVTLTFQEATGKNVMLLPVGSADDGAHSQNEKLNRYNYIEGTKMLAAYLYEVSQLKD
inactive: [1] -0.171 | filanesib -0.145 | zotarolimus 0.041 | idasanutlin -0.024 | alisertib -0.049 | [2] -0.001 | gefitinib -0.008 | [3] 0.027 | lapatinib 0.017 | pictilisib 0.021 | [4] 0.03 | crizotinib -0.061 | [5] 0.102 | [6] -0.067 | duvelisib 0.02 | gandotinib 0.072 | tozasertib -0.02 | [7] 0.015 | doramapimod 0.018 | ispinesib -0.099

CD151 (UniProt P48509)
UniProt P48509, sequence (P48509 whole entry, looked up): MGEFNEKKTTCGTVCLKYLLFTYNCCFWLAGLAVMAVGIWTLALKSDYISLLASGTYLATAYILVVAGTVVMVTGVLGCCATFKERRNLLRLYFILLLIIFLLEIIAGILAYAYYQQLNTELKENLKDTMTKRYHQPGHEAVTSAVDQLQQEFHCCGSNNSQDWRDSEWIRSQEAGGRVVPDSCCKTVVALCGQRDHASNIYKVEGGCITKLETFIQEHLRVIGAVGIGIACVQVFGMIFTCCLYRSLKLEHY
inactive: [1] -0.045 | filanesib 0.108 | zotarolimus -0.048 | idasanutlin -0.12 | alisertib 0.075 | [2] 0.111 | gefitinib 0.001 | [3] -0.024 | lapatinib 0.012 | pictilisib 0.116 | [4] -0.151 | crizotinib 0.208 | [5] 0.07 | [6] -0.089 | duvelisib 0.138 | gandotinib -0.19 | tozasertib -0.04 | [7] -0.043 | doramapimod -0.056 | ispinesib 0.068

CDKN2AIP (UniProt Q9NXV6)
inactive: [1] 0.059 | filanesib 0.024 | zotarolimus -0.029 | idasanutlin -0.033 | alisertib -0.091 | [2] -0.007 | gefitinib 0.038 | [3] 0.054 | lapatinib 0.042 | pictilisib -0.025 | [4] -0.053 | crizotinib 0.01 | [5] -0.132 | [6] -0.004 | duvelisib 0.031 | gandotinib -0.012 | tozasertib -0.024 | [7] 0.021 | doramapimod -0.019 | ispinesib 0.048

CSE1L (UniProt P55060)
UniProt P55060, sequence (P55060 whole entry, looked up): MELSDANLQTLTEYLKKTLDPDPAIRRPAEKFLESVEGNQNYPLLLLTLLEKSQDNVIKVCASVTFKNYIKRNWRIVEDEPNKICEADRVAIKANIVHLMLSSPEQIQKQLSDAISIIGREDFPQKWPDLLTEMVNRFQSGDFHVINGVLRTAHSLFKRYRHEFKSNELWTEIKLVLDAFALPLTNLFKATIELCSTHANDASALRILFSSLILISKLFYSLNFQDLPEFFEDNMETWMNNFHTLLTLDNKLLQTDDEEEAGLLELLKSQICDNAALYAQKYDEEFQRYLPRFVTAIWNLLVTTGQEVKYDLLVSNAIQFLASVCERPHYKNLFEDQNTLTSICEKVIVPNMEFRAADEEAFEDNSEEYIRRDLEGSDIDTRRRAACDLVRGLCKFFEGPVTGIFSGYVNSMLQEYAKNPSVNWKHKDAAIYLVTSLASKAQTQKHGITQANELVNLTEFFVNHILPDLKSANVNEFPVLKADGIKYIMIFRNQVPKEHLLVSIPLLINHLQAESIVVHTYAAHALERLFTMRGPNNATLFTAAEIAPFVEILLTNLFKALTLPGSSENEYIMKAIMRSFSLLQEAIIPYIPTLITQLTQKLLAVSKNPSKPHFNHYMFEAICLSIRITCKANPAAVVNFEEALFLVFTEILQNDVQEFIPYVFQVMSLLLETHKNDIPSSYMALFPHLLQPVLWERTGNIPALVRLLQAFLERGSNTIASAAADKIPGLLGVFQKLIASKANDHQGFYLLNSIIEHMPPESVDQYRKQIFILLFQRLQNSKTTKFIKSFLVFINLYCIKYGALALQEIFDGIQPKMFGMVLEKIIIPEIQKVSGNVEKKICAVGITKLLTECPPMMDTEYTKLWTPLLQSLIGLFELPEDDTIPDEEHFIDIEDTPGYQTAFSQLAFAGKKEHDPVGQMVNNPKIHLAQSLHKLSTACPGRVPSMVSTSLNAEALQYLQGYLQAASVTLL
inactive: [1] 0.024 | filanesib -0.1 | zotarolimus 0.027 | idasanutlin -0.135 | alisertib -0.059 | [2] 0.005 | gefitinib -0.018 | [3] -0.019 | lapatinib -0.036 | pictilisib -0.015 | [4] 0.008 | crizotinib -0.063 | [5] 0.083 | [6] -0.067 | duvelisib 0.01 | gandotinib -0.174 | tozasertib 0.066 | [7] 0.024 | doramapimod -0.027 | ispinesib -0.003

CPD (UniProt O75976)
inactive: [1] 0.022 | filanesib 0.082 | zotarolimus -0.045 | idasanutlin -0.005 | alisertib -0.038 | [2] 0.046 | gefitinib 0.007 | [3] 0.015 | lapatinib -0.01 | pictilisib 0.034 | [4] 0 | [5] 0.002 | [6] 0.019 | duvelisib 0.036 | gandotinib 0.033 | tozasertib -0.036 | [7] -0.01 | doramapimod 0.028 | ispinesib -0.174
active: crizotinib -0.294

CDK11B (UniProt P21127)
UniProt P21127, sequence (P21127 whole entry, looked up): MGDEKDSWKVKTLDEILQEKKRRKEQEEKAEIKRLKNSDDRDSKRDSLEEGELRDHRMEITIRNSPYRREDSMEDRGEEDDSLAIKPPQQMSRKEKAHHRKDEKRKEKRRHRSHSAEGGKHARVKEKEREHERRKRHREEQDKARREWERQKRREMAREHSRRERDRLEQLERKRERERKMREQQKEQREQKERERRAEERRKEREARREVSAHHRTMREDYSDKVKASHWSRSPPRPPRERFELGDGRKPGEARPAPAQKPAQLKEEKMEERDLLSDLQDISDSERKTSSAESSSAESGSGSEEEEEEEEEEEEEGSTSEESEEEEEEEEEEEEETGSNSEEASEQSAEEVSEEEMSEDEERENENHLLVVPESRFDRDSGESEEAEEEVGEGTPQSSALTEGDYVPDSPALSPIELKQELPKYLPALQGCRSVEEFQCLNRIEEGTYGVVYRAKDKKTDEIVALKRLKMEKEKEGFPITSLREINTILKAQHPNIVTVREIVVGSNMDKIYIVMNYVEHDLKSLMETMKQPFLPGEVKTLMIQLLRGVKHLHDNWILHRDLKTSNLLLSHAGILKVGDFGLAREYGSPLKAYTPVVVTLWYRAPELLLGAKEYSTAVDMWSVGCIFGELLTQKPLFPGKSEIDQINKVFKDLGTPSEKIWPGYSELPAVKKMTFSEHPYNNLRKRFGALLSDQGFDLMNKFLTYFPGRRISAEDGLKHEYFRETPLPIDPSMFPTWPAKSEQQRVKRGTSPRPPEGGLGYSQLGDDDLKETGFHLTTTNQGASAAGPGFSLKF
active: crizotinib 1.24
inactive: [1] -0.253 | filanesib -0.009 | zotarolimus -0.046 | idasanutlin -0.094 | alisertib 0.011 | [2] 0.151 | gefitinib 0.095 | [3] 0.097 | lapatinib -0.069 | pictilisib -0.057 | [4] 0.025 | [5] 0.052 | [6] 0.166 | duvelisib 0.099 | gandotinib 0.105 | tozasertib 0.018 | [7] 0.007 | doramapimod 0 | ispinesib 0.022

CHD3 isoform 3 (UniProt Q12873)
inactive: [1] -0.137 | filanesib 0.082 | zotarolimus 0.174 | idasanutlin 0.097 | alisertib -0.001 | [2] -0.207 | gefitinib 0 | [3] -0.051 | lapatinib -0.016 | pictilisib -0.024 | [4] -0.036 | crizotinib -0.128 | [5] 0.068 | [6] 0.079 | duvelisib 0.01 | gandotinib 0.237 | tozasertib 0.23 | [7] 0.14 | doramapimod 0.026 | ispinesib -0.193

CPSF1 (UniProt Q10570)
UniProt Q10570, sequence (Q10570 whole entry, looked up): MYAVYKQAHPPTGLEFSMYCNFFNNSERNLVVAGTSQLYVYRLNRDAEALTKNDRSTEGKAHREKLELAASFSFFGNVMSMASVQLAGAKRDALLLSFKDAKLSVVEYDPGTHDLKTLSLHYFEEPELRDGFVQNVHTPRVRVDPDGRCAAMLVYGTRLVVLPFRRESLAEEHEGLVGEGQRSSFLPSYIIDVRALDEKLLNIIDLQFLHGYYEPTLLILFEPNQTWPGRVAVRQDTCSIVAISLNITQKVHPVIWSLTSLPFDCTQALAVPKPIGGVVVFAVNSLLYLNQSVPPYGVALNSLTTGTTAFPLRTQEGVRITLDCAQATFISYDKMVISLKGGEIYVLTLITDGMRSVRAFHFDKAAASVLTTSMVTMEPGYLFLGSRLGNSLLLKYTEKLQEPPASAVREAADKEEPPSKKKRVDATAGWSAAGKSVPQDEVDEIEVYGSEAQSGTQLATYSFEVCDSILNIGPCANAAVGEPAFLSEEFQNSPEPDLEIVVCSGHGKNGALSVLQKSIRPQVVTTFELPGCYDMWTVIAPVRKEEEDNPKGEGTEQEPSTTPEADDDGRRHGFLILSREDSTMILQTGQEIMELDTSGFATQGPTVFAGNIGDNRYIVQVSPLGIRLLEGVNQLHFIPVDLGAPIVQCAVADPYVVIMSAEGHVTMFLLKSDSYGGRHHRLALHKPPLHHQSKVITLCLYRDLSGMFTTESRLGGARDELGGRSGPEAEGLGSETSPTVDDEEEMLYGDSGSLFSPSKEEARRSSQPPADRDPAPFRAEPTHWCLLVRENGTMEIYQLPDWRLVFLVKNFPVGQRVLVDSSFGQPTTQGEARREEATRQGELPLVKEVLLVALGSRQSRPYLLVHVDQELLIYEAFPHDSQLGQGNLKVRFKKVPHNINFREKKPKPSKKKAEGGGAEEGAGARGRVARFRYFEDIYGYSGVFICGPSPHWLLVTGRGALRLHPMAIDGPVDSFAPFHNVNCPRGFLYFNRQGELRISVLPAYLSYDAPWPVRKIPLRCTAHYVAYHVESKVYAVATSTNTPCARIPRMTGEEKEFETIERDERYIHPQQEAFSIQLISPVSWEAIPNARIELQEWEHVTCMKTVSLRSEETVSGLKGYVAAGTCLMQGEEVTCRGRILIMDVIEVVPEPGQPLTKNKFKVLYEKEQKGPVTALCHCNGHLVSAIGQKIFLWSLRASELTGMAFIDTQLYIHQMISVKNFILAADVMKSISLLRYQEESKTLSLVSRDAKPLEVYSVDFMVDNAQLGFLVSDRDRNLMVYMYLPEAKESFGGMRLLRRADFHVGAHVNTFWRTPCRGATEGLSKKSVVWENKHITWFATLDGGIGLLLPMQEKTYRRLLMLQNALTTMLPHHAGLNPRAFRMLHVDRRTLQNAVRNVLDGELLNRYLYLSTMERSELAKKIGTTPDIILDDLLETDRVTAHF
inactive: [1] -0.042 | filanesib 0.164 | zotarolimus 0.095 | idasanutlin 0.053 | alisertib -0.08 | [2] 0.02 | gefitinib -0.079 | [3] 0.01 | lapatinib 0.029 | pictilisib -0.058 | [4] -0.015 | crizotinib -0.021 | [5] -0.185 | [6] 0.048 | duvelisib 0.064 | gandotinib -0.068 | tozasertib -0.032 | [7] 0.161 | doramapimod 0.09 | ispinesib 0.036

CDK5RAP3 isoform 4 (UniProt Q96JB5)
inactive: [1] -0.008 | filanesib -0.085 | zotarolimus 0.026 | idasanutlin -0.091 | alisertib -0.001 | [2] 0.075 | gefitinib 0.024 | [3] 0.004 | lapatinib -0.034 | pictilisib -0.015 | [4] -0.017 | crizotinib -0.054 | [5] 0.044 | [6] -0.038 | duvelisib 0.005 | gandotinib -0.051 | tozasertib 0.015 | [7] 0.016 | doramapimod -0.033 | ispinesib -0.036

CASP3 (UniProt P42574)
UniProt P42574, sequence (P42574 whole entry, looked up): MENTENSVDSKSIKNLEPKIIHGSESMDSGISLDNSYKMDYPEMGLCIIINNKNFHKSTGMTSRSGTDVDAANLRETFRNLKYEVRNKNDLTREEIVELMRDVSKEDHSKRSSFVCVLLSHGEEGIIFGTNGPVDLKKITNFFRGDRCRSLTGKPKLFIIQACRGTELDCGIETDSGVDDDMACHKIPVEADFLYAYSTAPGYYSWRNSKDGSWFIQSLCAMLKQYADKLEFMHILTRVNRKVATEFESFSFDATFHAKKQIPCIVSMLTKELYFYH
inactive: [1] 0.004 | filanesib -0.002 | zotarolimus 0.029 | idasanutlin 0.072 | alisertib -0.103 | [2] 0.025 | gefitinib 0.002 | [3] -0.018 | lapatinib 0.017 | pictilisib 0.006 | [4] 0.017 | crizotinib 0.036 | [5] -0.059 | [6] -0.057 | duvelisib -0.025 | gandotinib -0.019 | tozasertib -0.036 | [7] -0.05 | doramapimod -0.022 | ispinesib -0.004
